Screens: PubChem BioAssay, several laboratories
Sampled rows, rich in hits. Any-hit rate of the full collection: about 4%.
DUSP3 inh: DUSP3 (human) phosphatase inhibition. P51452. recombinant VHR phosphatase, pNPP absorbance. inhibition, % at 13.3 µM. hit rate 0.52% among 290,000; in the data active = inhibition above about 50%
Anthrax LF inh2: blocks Bacillus anthracis lethal factor protease; P15917; multiplex microsphere protease cleavage assay, LF; inhibition, % at 10 µM; hit rate 0.12% among 360,000
BoNT A protease: inhibitors of Botulinum neurotoxin A light chain protease. multiplex microsphere protease substrate cleavage, flow cytometry. inhibition, % at 10 µM. hit rate 0.17% among 360,000. AID 588499
Bead autofluor: flagged as autofluorescent in microsphere protease counterscreen. compound autofluorescence counterscreen, microsphere flow cytometry; stronger effect = higher value. fluorescence intensity (concentration not given with the values). hit rate 3.1% among 360,000. AID 624483; in the data active = fluorescence intensity above about 16000; inconclusive = no clear call, values can overlap the other calls
MazF activator: activators of E. coli MazEF toxin-antitoxin RNase. P0AE70. FAM/BHQ RNA-DNA oligo cleavage fluorescence, 5 h. activation, % at 20 µM. hit rate 0.32% among 350,000. AID 504720; in the data active = activation above about 50%
BoNT-F LC inh: inhibitors of Botulinum neurotoxin F light chain protease. Multiplex microsphere protease cleavage assay, flow cytometry. inhibition, % at 10 µM. hit rate 0.22% among 360,000. AID 588497; in the data active = inhibition above about 35%, passing the limit was not always enough; inconclusive = no clear call, values can overlap the other calls
Each line names hits and unclear results; the compound was inactive in the other large screens. Cut-off read from the data, not from the text of the source, unless noted: active = inhibition above about 30%; inconclusive = no clear call, values can overlap the other calls; inactive = below that.

O=C(CCNC(=O)c1ccccc1Cl)Nc1nc(-c2ccc(F)cc2)cs1	none
CC(=O)Oc1ccc(OC(C)=O)c(SCCCCCN2CCOCC2)c1	Bead autofluor 23369
CCn1c(COc2ccc(C)cc2)nnc1SCC(=O)Nc1cc(OC)ccc1OC	Bead autofluor 22615
CCOC(=O)C1=C(C)OC(N)=C(C#N)C1c1ccc(OC)c(C)c1OC (stereo not drawn)	BoNT A protease inconclusive, Bead autofluor 20362
CC(=O)Cc1nsc(NC(=O)c2ccccc2Cl)n1	none
Cc1ccc(CNC(=O)C2CC=CCC2C(=O)O)cc1 (stereo not drawn)	none
CCN1CCN(C(=O)c2cc(-c3cccnc3)nc3ccc(Br)cc23)CC1	BoNT A protease inconclusive, Bead autofluor 20068
COc1cc(NC(=O)c2cc(Cl)ccc2Cl)ccc1-c1cc2ccccc2oc1=O	Bead autofluor 22732
CC(=O)N1N=C(c2ccc(Cl)cc2)OC12CCCC2	BoNT-F LC inh inconclusive
COc1ccc(NC(=O)CSc2nc3sc(C)c(C)c3c(=O)n2Cc2ccco2)cc1	BoNT A protease inconclusive, Bead autofluor 21853
O=C(COc1ccccc1)n1nc(-c2ccc(Cl)cc2)nc1NCc1ccco1	Bead autofluor 21640
COc1cccc(C2C(C(=O)Nc3cccnc3)=C(C)Nc3nnnn32)c1OC (stereo not drawn)	none
CCOC(=O)c1ccc(N/C=C/C(=O)c2ccc(OC)c(OC)c2)cc1	Bead autofluor 19087
COc1cc(OC)c(OC)cc1CNC(C)C(O)c1ccccc1 (stereo not drawn)	Bead autofluor 17763
CN1C(=O)c2c(C(=O)Nc3ccc(Oc4ccncc4)cc3)[nH]c(-c3ccccc3)c2C1=O	none (no result: DUSP3 inh, MazF activator)
CCOc1ccccc1NC(=O)C1C2CCC3C(CCC21)C3(Cl)Cl (stereo not drawn)	none
COc1ccc(CCn2c(SCC(=O)Nc3cc(C)on3)nc3ccsc3c2=O)cc1OC	Bead autofluor 19488
COc1ccc(-n2c(C)cc(C(=O)C[N+]34CCN(CC3)CC4)c2C)cc1	none
O=C(OCc1ccc(Cl)cc1)c1ccccc1C(=O)c1ccccc1	Bead autofluor 17651
O=C(Oc1cccc(C(=S)N2CCOCC2)c1)c1ccc([N+](=O)[O-])cc1[N+](=O)[O-]	none
COc1ccc(NC(=O)N2CCCc3ccccc32)cc1	Bead autofluor 20850
COc1ccc(-c2[nH]nc3c2C(c2ccccc2OC(=O)N2CCOCC2)C(C#N)=C(N)O3)cc1 (stereo not drawn)	Bead autofluor 20595
CCc1cc(C(=O)NNC(=S)NC(C)c2ccccc2)cs1 (stereo not drawn)	Bead autofluor 16961
COCc1nnc(NC(=O)CSc2ccccc2)s1	Bead autofluor 22373
C1CCN(c2nc(N3CCCC3)nc(N3CCNCC3)n2)C1	none (no result: Anthrax LF inh2, BoNT A protease, Bead autofluor, MazF activator, BoNT-F LC inh)
CCOc1ccc(/C=C/c2[nH]c(=O)[nH]c(=O)c2[N+](=O)[O-])cc1	none
CC(C)NC(=O)NC(=O)COC(=O)CCOc1ccccc1	Bead autofluor 24104
Cc1cccc(NC(=O)c2cccc(OC(=S)N3CCOCC3)c2)c1C	none
COc1ccc(Nc2nc(NC(C)C)nc3ccsc23)cc1OC	none (no result: DUSP3 inh, MazF activator)
CCOC(=O)N/N=C/c1c(C)c(C(=O)c2ccc(F)cc2)n2ccccc12	none
Cc1ccc(C2CC(C(F)F)n3ncc(C(=O)Nc4cnn(Cc5ccccc5C)c4)c3N2)cc1 (stereo not drawn)	none
CCS(=O)(=O)n1nc(-c2ccccc2)nc1NCc1ccco1	Anthrax LF inh2 inconclusive, Bead autofluor inconclusive
CCCCC(=O)NC(NC(=S)N1CCOCC1)C(Cl)(Cl)Cl (stereo not drawn)	BoNT A protease inconclusive, Bead autofluor 23068
CCCCNC(=O)c1onc(CSc2ccccc2C)c1C(=O)O	none
O=C(Nc1ccccc1Cl)N1CCN(c2ccc3nnc(-c4ccccc4)n3n2)CC1	none
COc1ccc(N(CC(=O)Nc2ccc(C)c(C)c2)S(=O)(=O)c2c(C)noc2C)cc1	none
Cc1ccccc1-c1nnc(SCC(=O)Nc2ccc(Cl)cc2)n1N	none
